This test can be described thus: Confirmation Concentration-Response Assay for qHTS Assay for Epigenetic Modulators. To be noted: murine C127i LDR cells, GFP reporter derepression, 30 h. The source says: NIH Molecular Libraries Screening Centers Network [MLSCN] NIH Chemical Genomics Center [NCGC] MLSCN Grant: 1 X01 MH079860-01 Assay Provider: Elisabeth D. Martinez, University of Texas SW Medical Center NCGC Assay Overview: This assay, used for the primary screen, was employed here to confirm actives identified from the Locus Derepression (LDR) assay (PubChem AID 1865). The LDR assay detects the derepression of a GFP reporter that is stably integrated in a region of the genome of murine c127i mammary cells that is presumably silenced. Compounds that derepress or induce this reporter locus are identified by enumerating GFP positive cells using an Acumen Explorer Ex3 (TTP Labtech) laser-scanning microplate cytometer.
NCGC Assay Protocol Summary: Three hundred LDR cells in 5 uL per well were dispensed into black, clear-bottom 1536-well plates. Twenty-three nL compound was transferred to the assay plate and cells were incubated 30 hours at 37 C. Medium was removed, cells were washed two times with PBS, and GFP-positive cells were enumerated as fluorescent objects between the sizes of 20 to 120 um width and depth using an Acumen Explorer Ex3 (TTP Labtech) laser-scanning microplate cytometer. For further details, see Johnson, RL, Huang, W, Jadhav, A, Austin, CP, Inglese, J, Martinez, ED (2008). A quantitative high-throughput screen identifies potential epigenetic modulators of gene expression. […]
(In general: qHTS replaces the single test concentration by a dilution series.)

Records with an inconclusive call do not appear. Activity calls are given as the source filed them. Calls follow the shape of the dose curve; as a rule, active = well fitted activation curve with a large enough effect; inconclusive = small, poorly fitted or top-dose-only effect; inactive = flat fitted curve, though single readings scatter.

On to `O=C1NC(=O)N(CCc2ccc(F)cc2)C(=O)/C1=C/C=C/c1ccccc1`, for which the Potency is 12.6 µM (active).
